# NALP1 inh – inhibitors of NALP1 inflammasome in yeast | S. cerevisiae NALP1/ASC/caspase-1 growth, X-gal OD620, 72 h | inhibition, % at 10 µM | 280,000 compounds, 0.61% hits; in the data active means inhibition mostly above about 24%, no sharp cut-off; inactive means mostly below about 32%
# TIM10 inh – TIM10 yeast growth inhibition | 330,000 compounds, 1.4% hits | inhibition, % at 10 µM | S. cerevisiae TIM10 strain growth, BacTiter-Glo luminescence, 24 h;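 active means inhibition of 40% or more at the single tested concentration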;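 further: wild-type TIM10 isogenic control strain grown at permissive 25 °C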
# NLRP3 yeast inh – blocks the NALP3 inflammasome reconstituted in yeast | Yeast reconstituted NLRP3/ASC/caspase-1, beta-gal luminescence, 24 h | inhibition, % at 10 µM | 330,000 compounds, 0.39% hits | AID 2825;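 active means inhibition of 50% or more; inactive means inhibition below 50%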
# tim23-1 inh – tim23-1 yeast growth inhibition. S. cerevisiae tim23-1 growth, BacTiter-Glo luminescence, 24 h. inhibition, % at 20 µM. 330,000 compounds, 1.3% hits. AID 463212;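 active means growth inhibition of the mutant yeast at or above 50%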;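 further: temperature-sensitive mutant grown at 25 °C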
# tim10-1 inh – inhibits growth of tim10-1 mutant yeast; S. cerevisiae tim10-1 ts strain growth, BacTiter-Glo, 24 h; inhibition, % at 20 µM; 330,000 compounds, 2.2% hits; AID 463190;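 active means inhibition of at least 40%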;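 further: mutant grown at 25 °C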
# tim23-1 conf – tim23-1 yeast growth inhibition, confirmed. shares compounds with tim23-1 inh. S. cerevisiae tim23-1 growth, BacTiter-Glo luminescence, 24 h. inhibition, % at 20 µM. 4,400 compounds, 83% hits;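 active means inhibition above about 39% in either of two replicate wells at 20 µM, limit read from the data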;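 further: temperature-sensitive tim23-1 mutant grown at 25 °C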
# Numbers stand for hits; i = inactive; nt = no result given. Compounds with a hit are over-represented: about 4% of the library has one in this group of screens.
SMILES,NALP1 inh,TIM10 inh,NLRP3 yeast inh,tim23-1 inh,tim10-1 inh,tim23-1 conf
Nc1ccc(Sc2cnn(-c3ccccc3)c(=O)c2Cl)cc1,i,i,i,50,i,i
CN(C)c1c2ccccc2nc2c(F)c(F)c(F)c(F)c12,i,i,i,64,i,67
CC1CCC(NC(=O)CCN2C(=O)C3CC=CCC3C2=O)CC1 (stereo not drawn),nt,i,i,i,i,nt
O=c1c(-c2ccccc2)c1-c1ccccc1,i,i,i,57.9,i,i
Oc1c(Cl)cc(Cl)cc1C=Nc1ccc(Br)cc1,i,i,i,74,i,72
Cc1cc(C)n(-c2ccc(C(=O)Nc3nc4ccccc4s3)cc2)n1,i,i,i,i,i,nt
CCOC(=O)COc1ccc2nsnc2c1,i,i,i,i,i,nt
COc1cccc(-c2nc3c(c(=O)[nH]c(=O)n3Cc3ccccc3)n2CCO)c1OC(F)F,i,i,i,i,i,nt
CCOc1ccc(NC(=O)CN(C)C(=O)Cn2cnc3c2c(=O)n(C)c(=O)n3C)cc1OCC,nt,i,i,i,i,nt
O=C(CNS(=O)(=O)c1ccc(Br)cc1)Nc1ccc2c(c1)OCCO2,i,i,i,i,i,nt
Cc1cc(C)c2cc(C#N)c(SCC(=O)NCc3ccco3)nc2c1,i,i,i,i,i,nt
CN1C(=O)c2ccc(N3CCCC3)cc2C1=O,i,i,i,i,i,nt
CCOc1cc(-c2cc(-c3ccccc3)nc(N)c2C#N)ccc1O,i,i,i,i,i,nt
CC1(C)OC(=O)C(=Cc2ccc[nH]2)C(=O)O1,i,i,i,76,i,53
CC(=O)n1cc(N(C(=O)CCl)c2ccc([N+](=O)[O-])cc2)c2ccccc21,i,i,i,64,i,49
O=C(Nc1ccc(F)c([N+](=O)[O-])c1)c1cccs1,i,i,i,53,i,49
CC(C)CNC(=O)CSc1ccc(S(=O)(=O)N2CCN(C)CC2)cn1,nt,i,i,i,i,nt
OCC(CO)(CO)N=Cc1cc(Br)ccc1O,i,i,i,59,i,56
CCCc1c(C)nc(N2CCN(c3ccccc3F)CC2)[nH]c1=O,i,i,i,i,i,nt
COc1ccccc1C(=O)Nc1nc2ccccc2s1,i,i,i,58.3,i,48.3
Cc1ccccc1-c1ocnc1C(=O)Nc1ccccc1NC(=O)c1ccccn1,i,i,i,50,i,49
Cc1ccoc1C(=O)Nc1ccc2ccccc2c1,i,i,i,54,i,50
Cc1nn(C)c(C)c1S(=O)(=O)NC1CCCC1,i,i,i,i,i,nt
Oc1c(C(Nc2cccc(C(F)(F)F)c2)c2ccncc2)ccc2cccnc12 (stereo not drawn),i,i,i,59,i,56
O=C(COC(=O)c1n[nH]c(=O)c2ccccc12)NC1CCCCC1,nt,i,i,i,i,nt
SMILES,NALP1 inh,TIM10 inh,NLRP3 yeast inh,tim23-1 inh,tim10-1 inh,tim23-1 conf
COc1cccc(/C=C2\CCc3ccccc3C2=O)c1,i,i,i,i,i,nt
Fc1ccc(-c2n[nH]c(=S)n2Cc2ccccc2)cc1,i,i,i,56.1,i,i
Cc1ccc(NC(=O)C2OCCc3ccccc32)cc1Cl (stereo not drawn),i,i,i,i,i,nt
O=C(CSc1nnc(Cc2ccccc2)o1)Nc1ccc(N2CCOCC2)cc1,nt,i,i,i,i,nt
CCOC(=O)/C=C/C(=O)Nc1ccc(S(=O)(=O)N2CCc3ccccc32)cc1,i,i,i,i,i,nt
CC(C)(C)c1csc(NC(=O)c2cccs2)n1,i,i,i,55.6,i,i
C/C(=N\NC(=O)c1cc(Br)ccc1O)c1ccccn1,i,i,i,i,i,nt
O=C(CN1C(=O)c2ccccc2S1(=O)=O)Nc1ccon1,nt,i,i,i,i,nt
Cc1cccc(C(=O)OCC(=O)NC23CC4CC(CC(C4)C2)C3)c1O,nt,i,i,56.1,i,55.8
c1ccc(N=Nc2cn[nH]c2-c2ccco2)cc1,i,i,i,51,i,47
CC[n+]1c(/C=C/N(C)c2ccccc2)n(-c2ccccc2)c2ccc(-c3nc4ccccc4s3)cc21,46,i,i,80,i,65
Cc1c(NS(=O)(=O)c2cccs2)cccc1-c1nc2cccnc2s1,i,i,i,59.4,i,56.2
CCOc1ccc(NC(=O)c2cc3ccccc3cc2OC)cc1,i,i,i,i,i,nt
COc1ccc(-c2cc(-c3ccc(C)cc3)n[nH]2)c(O)c1,i,i,i,54,i,i
Cc1onc(-c2c(F)cccc2Cl)c1C(=O)N=C(N)N1CCCC1,nt,i,i,i,i,nt
O=C(c1cccnc1)C1Cc2ccccc2C1=O (stereo not drawn),i,i,i,54,i,52
N#Cc1ccc(C(=O)NC(=S)NC2CCCCC2)cc1,nt,i,i,65,i,41
O=c1c2cc(Br)ccc2nc(-c2ccccc2)n1O,i,i,i,60,i,50
CC1CC(NC(=O)c2c(O)nc3sccn3c2=O)CC(C)(C)C1 (stereo not drawn),nt,i,i,64,i,i
COc1cccc(C(=O)N[C@@H](C)C(=O)N2CCC3(CC2)NCCc2[nH]cnc23)c1,i,i,i,i,i,nt
Cc1ccccc1NC1=C/C(=N\S(=O)(=O)c2ccc(C(=O)O)cc2)c2ccccc2C1=O,i,i,i,i,i,nt
COCCNC(=O)/C(C#N)=C/c1ccc(OCc2ccccc2)cc1,i,i,i,54.6,i,52.8
O=C1C=C(c2ccc3ncccc3c2)C[C@@H](c2ccc(Cl)cc2)C1,nt,i,i,52,i,i
Cc1cc2oc(=O)cc(-c3ccccc3)c2c(C)c1-c1ccc(CO)cc1,nt,i,nt,53.5,i,i
COc1ccc(NC(=O)c2cc3ccccc3cc2OC)cc1,i,i,i,50.0,i,i
SMILES,NALP1 inh,TIM10 inh,NLRP3 yeast inh,tim23-1 inh,tim10-1 inh,tim23-1 conf
COc1ccc2cc3cc(C(=O)N4CCCCC4C)oc3nc2c1 (stereo not drawn),i,i,i,50.4,i,59.0
CC1CCc2ccccc2N1CC(=O)Nc1cccc(S(=O)(=O)N2CCCC2)c1 (stereo not drawn),nt,i,i,i,i,nt
Cc1cc(OC(=O)c2c(Cl)cc(Cl)cc2Cl)nc(C)n1,i,i,i,i,i,nt
O=C1C=C(c2ccc(O)cc2)C[C@@H](c2ccc(Cl)cc2)C1,nt,i,i,53,i,i
O=C(COC(=O)C12CC3CC(CC(Cl)(C3)C1)C2)Nc1ccccc1,nt,i,i,54.2,i,46.0
COc1cccc(/C=C/C(=O)c2ccc3c(c2)OCO3)c1OC,nt,i,i,53.5,i,54.0
COc1ccc(C2CC(=O)Oc3cc(C)c(Cl)c(C)c32)cc1 (stereo not drawn),nt,i,nt,50.9,i,i
O=C(O)c1ccc(N/N=C/c2ccc(-c3ccc(Br)cc3)o2)cc1,i,i,i,52,i,47
Nc1c(C(=O)OCC(=O)NCc2ccccc2)[nH]c(=O)[nH]c1=O,i,i,i,i,i,nt
Cc1cccc(C(=O)Oc2cccc3c(O)cccc23)c1,i,i,i,69.4,i,51.5
CCN(CC)c1ccc(NC(=S)NC(=O)C2CCC2)cc1,i,i,i,57.9,i,i
C=C(C)CNC(=S)N/N=C/C1=CCC2CC1C2(C)C (stereo not drawn),i,i,i,i,i,nt
Cc1cc(C(=O)Nc2ccc3ccccc3c2)oc1C,i,i,i,i,i,nt

# Bioassay records as filed in PubChem.
